{"source": "ChEMBL document CHEMBL1961873", "about": "“Compounds: GSK PKIS; Assays: Nanosyn kinase panel” (2012)", "data": [{"target": "T1, cAMP-dependent protein kinase catalytic subunit PRKX (Homo sapiens) (UniProt P51817)", "T1 sequence (whole entry)": "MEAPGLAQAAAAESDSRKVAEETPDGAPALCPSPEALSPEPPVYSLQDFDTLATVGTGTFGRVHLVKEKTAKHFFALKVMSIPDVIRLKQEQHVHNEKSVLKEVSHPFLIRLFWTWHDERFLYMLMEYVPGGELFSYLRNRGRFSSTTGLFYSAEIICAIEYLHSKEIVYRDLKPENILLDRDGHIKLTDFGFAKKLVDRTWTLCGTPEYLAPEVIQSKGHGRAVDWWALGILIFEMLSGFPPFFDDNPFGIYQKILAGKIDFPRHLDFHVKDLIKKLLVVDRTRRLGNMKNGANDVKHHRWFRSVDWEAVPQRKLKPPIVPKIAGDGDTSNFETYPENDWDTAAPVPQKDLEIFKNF", "settings": "at 1 µM", "units": {"inhibition": "%"}, "values": [{"compound": "Fc1ccc(-c2nn3ccccc3c2-c2ccncc2)cc1", "inhibition": 3.65}, {"compound": "COc1cc2c(cc1Nc1nc(Nc3ccsc3C(N)=O)c3cc[nH]c3n1)N(C(=O)CN(C)C)CCC2(C)C", "inhibition": 6.05}, {"compound": "CN1CCC(n2cnc(-c3ccc(F)cc3)c2-c2ccnc(N)n2)CC1", "inhibition": 1.95}, {"compound": "FC(F)(F)c1cccc(-c2nn3ncccc3c2-c2ccnc(Nc3ccc4c(c3)OCCO4)n2)c1", "inhibition": -1.55}, {"compound": "CC1=C(C(=O)Nc2cc(Cl)c3[nH]ncc3c2)C(c2ccc(C(F)(F)F)cc2)CC(=O)N1", "note": "(centres undefined)", "inhibition": 79.7}, {"compound": "CS(=O)(=O)CCNCc1ccc(-c2ccc3ncnc(Nc4ccc(OCc5ccccc5)c(C(F)(F)F)c4)c3c2)o1", "inhibition": 2.08}, {"compound": "Nc1nc(-c2ccc(F)cc2)c(-c2ccc3ncccc3n2)s1", "inhibition": 3.14}, {"compound": "COc1cc(Nc2nccc(Nc3ccc4c(C)n[nH]c4c3)n2)cc(OC)c1OC", "inhibition": -0.26}, {"compound": "CN(C)CCOc1ccc(-c2nc(-c3ccncc3)c(-c3ccc4c(c3)CC/C4=N\\O)[nH]2)cc1", "inhibition": 1.33}, {"compound": "CCn1c(-c2nonc2N)nc2c(C#CC(C)(C)O)ncc(OC3CCNCC3)c21", "inhibition": 89}, {"compound": "[O-][S+]1CCN(Cc2ccc(-c3ccc4ncnc(Nc5ccc(OCc6cccc(F)c6)c(Cl)c5)c4c3)o2)CC1", "inhibition": 2.98}, {"compound": "COc1ccc(-c2cc(-c3c[nH]nc3-c3ccccn3)ccn2)cc1", "inhibition": 6.17}, {"compound": "Cc1ccc2c(-c3ccnc(Nc4ccccc4)n3)c(-c3ccc(F)cc3)nn2n1", "inhibition": -0.36}, {"compound": "COc1ccc(-c2oc3ncnc(N)c3c2-c2ccc(NC(=O)Nc3cc(C(F)(F)F)ccc3F)cc2)cc1", "inhibition": 3.47}, {"compound": "CCCN(CCS(C)(=O)=O)Cc1ccc(-c2ccc3ncnc(Nc4ccc(OCc5cccc(F)c5)c(Cl)c4)c3c2)o1", "inhibition": 1.27}, {"compound": "CCn1c(-c2nonc2N)nc2c(C#CC(C)(C)O)nc(OC[C@H](N)c3ccccc3)cc21", "inhibition": 87.1}]}, {"target": "Rho-associated protein kinase 1 (Homo sapiens) (UniProt Q13464)", "sequence (Q13464 2-1354 limits assumed)": "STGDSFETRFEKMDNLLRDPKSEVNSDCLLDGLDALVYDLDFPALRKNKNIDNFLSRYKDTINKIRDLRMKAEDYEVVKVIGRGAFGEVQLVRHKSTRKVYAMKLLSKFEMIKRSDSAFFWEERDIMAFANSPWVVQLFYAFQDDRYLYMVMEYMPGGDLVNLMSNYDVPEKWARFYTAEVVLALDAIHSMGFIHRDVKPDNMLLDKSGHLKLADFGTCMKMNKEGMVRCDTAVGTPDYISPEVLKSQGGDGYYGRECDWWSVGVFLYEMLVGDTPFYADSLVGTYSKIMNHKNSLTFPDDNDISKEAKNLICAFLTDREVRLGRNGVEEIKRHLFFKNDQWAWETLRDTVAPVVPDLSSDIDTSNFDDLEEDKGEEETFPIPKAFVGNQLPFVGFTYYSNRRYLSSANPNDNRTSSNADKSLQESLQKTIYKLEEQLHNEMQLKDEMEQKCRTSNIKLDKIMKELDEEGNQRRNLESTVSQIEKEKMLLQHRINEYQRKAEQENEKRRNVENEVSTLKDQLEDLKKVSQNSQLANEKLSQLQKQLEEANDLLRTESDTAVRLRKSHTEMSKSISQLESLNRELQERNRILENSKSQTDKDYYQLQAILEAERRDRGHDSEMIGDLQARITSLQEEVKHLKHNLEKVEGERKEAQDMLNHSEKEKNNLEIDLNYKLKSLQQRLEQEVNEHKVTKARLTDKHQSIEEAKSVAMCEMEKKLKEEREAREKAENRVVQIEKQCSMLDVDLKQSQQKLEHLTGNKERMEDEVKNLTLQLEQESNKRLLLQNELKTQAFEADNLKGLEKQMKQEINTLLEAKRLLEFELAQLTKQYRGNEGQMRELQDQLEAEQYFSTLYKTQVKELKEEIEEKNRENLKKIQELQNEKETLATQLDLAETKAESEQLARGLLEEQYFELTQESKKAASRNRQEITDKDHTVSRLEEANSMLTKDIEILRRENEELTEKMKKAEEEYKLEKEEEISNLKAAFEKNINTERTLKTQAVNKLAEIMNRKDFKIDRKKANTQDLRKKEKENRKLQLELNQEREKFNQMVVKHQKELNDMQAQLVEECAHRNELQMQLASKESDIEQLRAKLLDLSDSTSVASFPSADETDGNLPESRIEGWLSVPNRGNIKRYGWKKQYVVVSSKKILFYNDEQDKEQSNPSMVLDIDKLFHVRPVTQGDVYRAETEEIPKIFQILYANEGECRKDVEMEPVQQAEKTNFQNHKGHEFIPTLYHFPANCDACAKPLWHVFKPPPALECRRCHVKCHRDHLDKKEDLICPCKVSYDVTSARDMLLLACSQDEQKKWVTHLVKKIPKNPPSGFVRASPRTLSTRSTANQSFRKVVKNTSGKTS", "settings": "at 0.1 µM", "units": {"inhibition": "%"}, "values": [{"compound": "CC(C)(CO)CNC(=O)c1ccc2c(c1)/C(=N/Nc1ccc(S(N)(=O)=O)cc1)C(=O)N2", "inhibition": 0.33}, {"compound": "O=C(Nc1n[nH]c2cc(-c3ccc(F)cc3)ccc12)C1CC1", "inhibition": 6.12}, {"compound": "NC(=O)c1sc(-n2cnc3ccc(C(F)(F)F)cc32)cc1OCc1ccccc1Br", "inhibition": 0.45}, {"compound": "CCn1c(-c2nonc2N)nc2ccccc21", "inhibition": 6.65}, {"compound": "c1ccc(-c2nc3n(c2-c2ccc4c(c2)OCO4)CCC3)nc1", "inhibition": 3.64}, {"compound": "CCNC(=O)O[C@H]1CN[C@H](C#Cc2cc3ncnc(Nc4ccc(OCc5cccc(F)c5)c(Cl)c4)c3s2)C1", "inhibition": 0.96}, {"compound": "CCn1c(-c2nonc2N)nc2cnc(Oc3cccc(NC(=O)c4ccc(N(C)C)cc4)c3)cc21", "inhibition": 85.5}, {"compound": "CC(=O)Nc1cccc(C#Cc2cncnc2Nc2ccc(OCc3cccc(F)c3)c(Cl)c2)c1", "inhibition": 1.07}, {"compound": "N#Cc1c(NC(=O)c2ccc(F)cc2)sc2c1CCCC2", "inhibition": 0.43}, {"compound": "CS(=O)(=O)CCNCc1coc(-c2ccc3ncnc(Nc4ccc(OCc5ccccc5)cc4)c3c2)c1", "inhibition": 0.65}, {"compound": "N#Cc1c(NC(=O)CN2CCOCC2)sc2c1CCCC2", "inhibition": 0.84}, {"compound": "NS(=O)(=O)c1ccc(Nc2ncc(-c3ccccc3)o2)cc1", "inhibition": 0.63}, {"compound": "COc1cc(/C=N/Nc2ncnc3[nH]ncc23)ccc1O", "inhibition": 1.5}, {"compound": "COC(=O)Nc1nc2ccc(Oc3ccc(NC(=O)Nc4cccc(Cl)c4)cc3)cc2[nH]1", "inhibition": 0.69}, {"compound": "CNC(=O)c1cncc(/C=C/c2ccccc2Cl)c1", "inhibition": 0.5}, {"compound": "COc1cc(N2CCN(C(C)C)CC2)ccc1Nc1nc(Nc2ccc(F)cc2C(N)=O)c2cc[nH]c2n1", "inhibition": 1.79}, {"compound": "Clc1ccc(-c2nn3ncccc3c2-c2ccnc(Nc3ccccc3)n2)cc1", "inhibition": 2.28}, {"compound": "Fc1ccc(-c2nn3ccccc3c2-c2ccncc2)cc1", "inhibition": 5.05}, {"compound": "COc1cc2c(cc1Nc1nc(Nc3ccsc3C(N)=O)c3cc[nH]c3n1)N(C(=O)CN(C)C)CCC2(C)C", "inhibition": 25}, {"compound": "CN1CCC(n2cnc(-c3ccc(F)cc3)c2-c2ccnc(N)n2)CC1", "inhibition": -0.08}, {"compound": "FC(F)(F)c1cccc(-c2nn3ncccc3c2-c2ccnc(Nc3ccc4c(c3)OCCO4)n2)c1", "inhibition": 0}, {"compound": "CC1=C(C(=O)Nc2cc(Cl)c3[nH]ncc3c2)C(c2ccc(C(F)(F)F)cc2)CC(=O)N1", "note": "(centres undefined)", "inhibition": 70.7}, {"compound": "CS(=O)(=O)CCNCc1ccc(-c2ccc3ncnc(Nc4ccc(OCc5ccccc5)c(C(F)(F)F)c4)c3c2)o1", "inhibition": 10.3}, {"compound": "Nc1nc(-c2ccc(F)cc2)c(-c2ccc3ncccc3n2)s1", "inhibition": 0.86}, {"compound": "COc1cc(Nc2nccc(Nc3ccc4c(C)n[nH]c4c3)n2)cc(OC)c1OC", "inhibition": 2.06}, {"compound": "CN(C)CCOc1ccc(-c2nc(-c3ccncc3)c(-c3ccc4c(c3)CC/C4=N\\O)[nH]2)cc1", "inhibition": 0.51}, {"compound": "CCn1c(-c2nonc2N)nc2c(C#CC(C)(C)O)ncc(OC3CCNCC3)c21", "inhibition": 3.14}, {"compound": "[O-][S+]1CCN(Cc2ccc(-c3ccc4ncnc(Nc5ccc(OCc6cccc(F)c6)c(Cl)c5)c4c3)o2)CC1", "inhibition": 2.1}, {"compound": "COc1ccc(-c2cc(-c3c[nH]nc3-c3ccccn3)ccn2)cc1", "inhibition": 1.04}, {"compound": "Cc1ccc2c(-c3ccnc(Nc4ccccc4)n3)c(-c3ccc(F)cc3)nn2n1", "inhibition": 1.01}, {"compound": "COc1ccc(-c2oc3ncnc(N)c3c2-c2ccc(NC(=O)Nc3cc(C(F)(F)F)ccc3F)cc2)cc1", "inhibition": 2.21}, {"compound": "CCCN(CCS(C)(=O)=O)Cc1ccc(-c2ccc3ncnc(Nc4ccc(OCc5cccc(F)c5)c(Cl)c4)c3c2)o1", "inhibition": 0.42}, {"compound": "CCn1c(-c2nonc2N)nc2c(C#CC(C)(C)O)nc(OC[C@H](N)c3ccccc3)cc21", "inhibition": 2.85}]}]}
